Hits are enriched below; roughly 2.1% of the tested compounds scored in any of these assays.
Glioma ERSR ind: induces the endoplasmic reticulum stress response in human glioma cells; 0.02% of 420,000 active; U87-MG GRP78 promoter luciferase reporter, 16 h; Potency, µM, for the others: top-dose activation, actives largely listed as activators; AID 602332; also: series mostly up to about 76 µM; % of control where 0% means no effect; nearly all actives have a fitted effect of over 35% in size
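ERSR induction read as luciferase luminescence (Bright-Glo, 10 min at room temperature) in stably transfected human U87-MG glioma cells exposed to compounds for 16 h, using GRP78 as sensor.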
Mito fusion yeast: mitochondrial division inhibition or fusion activation. S. cerevisiae fusion-defective mutant growth rescue, CellTiterGlo 48 h. Potency, µM (doses to about 46.1 µM), for the others: top-dose growth rescue (activation), most hits filed as activators. 0.23% of 320,000 active; also: % of control where 0% means no effect; nearly all actives have a fitted effect of over 45% in size
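Read-out: ATP-based luminescence (CellTiterGlo, 10 min ambient) reporting growth of fusion-defective ts yeast after 48 hours at 37C on glycerol/ethanol YPEG medium in the presence of compound.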
AT treatment: potential ataxia-telangiectasia treatment | F2112 A-T fibroblasts, KAP-1 phosphorylation AlphaLISA; neocarzinostatin DNA damage 30 min before lysis | Potency, µM (highest dose often 57.5 µM), for inactives: top-dose activation, most hits filed as activators | 0.19% of 320,000 active | AID 485349; also: % of control where 0% means no effect; nearly all actives have a fitted effect of over 45% in size
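ATM-like activity read as KAP-1 phosphorylation via AlphaLISA donor/acceptor antibody pairs after lysis and 6 hr at 25C. Cells were ATM-null patient fibroblasts (F2112, hTERT), dosed 60 min, then exposed to the DSB inducer NCS for 30 min.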
Abeta rescue: restores growth of yeast expressing A-beta42 peptide; yeast expressing A-beta42, growth rescue, OD600, 48 h; response scale: 0% DMSO, 100% iron-clioquinol control; Potency, µM (top dose mostly 46.1 µM), usual class: activators; 0.063% of 410,000 active; also: nearly all actives have a fitted effect of over 55% in size
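Yeast growth medium received pinned compounds, then yeast cells expressing toxic A-beta were added; plates incubated at 30 C for 48 hr. Growth read as absorbance at 600 nm, normalized to DMSO and equimolar FeCl3 plus clioquinol controls.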
TDP-43 yeast inh: inhibitors of TDP-43 toxicity in yeast. TDP-43 expressing yeast growth rescue, BacTiter-Glo, 24 h. Potency, µM (highest dose often 46.1 µM), for inactives: at the highest dose growth rescue (activation), hits mostly activators. 1.8% of 410,000 active; also: % of control where 0% means no effect; nearly all actives have a fitted effect of over 50% in size
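Readout is BacTiter-Glo luminescence of cell growth, so inhibitors register as activators. TDP-43-expressing yeast at OD600=0.02 in galactose medium, after raffinose pregrowth to mid-log, were incubated with compound for 24 hr at 30 deg C.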
aSyn rescue: rescues yeast growth from alpha-synuclein toxicity; Potency, µM (series often up to 46.1 µM), for the others: top-dose growth rescue (activation), usual class: activators; Yeast expressing alpha-synuclein, growth rescue, BacTiter-Glo, 24 h; 0.14% of 370,000 active; also: % of control where 0% means no effect; nearly all actives have a fitted effect of over 65% in size
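Galactose-induced alpha-syn yeast (OD600=0.02, raffinose-pregrown) + pinned cpd, 24 hr, 30 deg C; growth by BacTiter-Glo luminescence. Growth restoration scores as activation.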
Starred values were filed as active, the others as inactive; i = inactive; ? = inconclusive; . = not tested or not shown; [ ] = another dose, or the depositor's remark. Calls follow the shape of the dose curve; as a rule, active = well fitted curve in the direction sought with a large enough effect; inconclusive = small, poorly fitted or top-dose-only effect, or another doubt; inactive = no such curve, though single readings can be large; an effect the other way counts as inactive or inconclusive. Potency is read from the fitted curve at half-maximal effect.

SMILES | Glioma ERSR ind | Mito fusion yeast | AT treatment | Abeta rescue | TDP-43 yeast inh | aSyn rescue
Cc1cccc(NC(=O)Cc2ccc(-c3ccccc3)cc2)n1 | 1.5% | 1.2% | -1.5% | i | 11.2µM* | -6.5%
CC1CN(S(=O)(=O)c2ccc(C(=O)Nc3nnc(-c4ccc5c(c4)CCCC5)o3)cc2)CC(C)O1 (configuration not stated) | -4.0% | -0.1% | -8.6% | i | 21.0% | 1.4%
Cc1c(C(=O)NC2CCN(Cc3ccccc3)C2)oc2c(Cl)cccc12 (configuration not stated) | -5.0% | 3.55µM* | -3.0% | i | -25.5% | -5.6%
CCOc1ccc(-c2nc3n(c(=O)c2C#N)CCCS3)cc1 | 4.5% | 1.1% | 3.8% | i | 26.6% | 1.7%
Cc1onc(-c2ccccc2)c1C(O)c1ccc(F)cc1 (configuration not stated) | -1.0% | 32.5% | 31.6µM* | i | 0.0% | 15.9%
COc1ccccc1OCCSc1nc2ccccc2n1CCC(=O)O | 0.1% | 0.5% | 2.8% | i | 6.3% | 0.3%
CC(=O)Nc1cc(C(=O)N2CC3(C)CC2CC(C)(C)C3)cc2ncn(CCc3ccccn3)c12 (configuration not stated) | -5.4% | . | . | . | . | .
Cc1nn(-c2ccccc2)c(C)c1CC(=O)NCC1Cc2cc(-c3cncnc3)ccc2O1 (configuration not stated) | -2.9% | . | . | . | . | .
Cc1cccc(CS(=O)(=O)c2ncc(Cl)c(C(=O)NCc3ccccc3)n2)c1 | -13.3% | -20.6% | -16.3% | i | 7.94µM* | 19.5%
O=C(Nc1ccc2ccccc2c1)c1ccc(Br)o1 | -2.8% | 2.1% | 27.6% | i | 20µM* | -4.2%
CCN(CC)c1ccc2cc(-c3nc(-c4ccc(Cl)cc4Cl)cs3)c(=O)oc2c1 | -2.0% | . | . | i | 0.9% | .
COc1ccc2c(c1)cc(C(=O)N[C@H](C(=O)N1CCC(C(=O)O)CC1)C(C)C)n2C | -3.7% | -3.3% | 7.08µM* | i | -4.2% | 5.2%
CCCSc1nc2c(c(=O)n1CC)SC(C)C2 (configuration not stated) | -1.9% | 3.4% | -1.3% | i | 22.4µM* | -9.9%
CCC(C)NC(=S)Nc1ccccc1 (configuration not stated) | -6.2% | -17.9% | 2.2% | ? | -6.7% | -0.4%
CC(=O)Nc1c(I)cc(I)c(C(=O)O)c1I | -4.2% | . | . | . | . | .
O=C(NC(=O)c1c(F)cccc1F)Nc1ccccc1SC(F)F | 2.3% | -3.3% | 10µM* | i | -15.5% | -1.6%
S=C1NC(c2ccccc2)=CC(c2ccccc2)N1 (configuration not stated) | 1.0% | -0.8% | -2.8% | 12.6µM* | -25.0% | 16.6%
CN(C)C(=O)c1ccc(-c2ccc3ncnc(N(C)Cc4ccco4)c3c2)cc1 | -5.3% | . | . | . | . | .
Cc1ccc(SCc2nc(-c3cccnc3)no2)cc1 | 5.1% | 0.4% | -2.7% | i | 17.8µM* | 5.4%
O=C(COc1ccc([N+](=O)[O-])cc1)NNC(=S)NC(=O)c1ccc(Br)cc1 | 8.4% | 10.6% | -0.5% | i | 18.0% | ?
COc1ccc(-c2[nH]c(-c3ccc4c(c3)OCO4)nc2-c2ccccc2)cc1 | -7.7% | -5.9% | -1.1% | i | 15.8µM* | -18.1%
Cc1cc(C(=O)CSc2nnnn2C)c(C)n1CCc1ccc(F)cc1 | -1.3% | 1.0% | -7.4% | ? | 15.0% | 0.7%
COc1ccc(-c2cc(C(=O)OC3CCOC3=O)c3ccccc3n2)cc1 (configuration not stated) | 8.3% | 0.0% | 11.8% | i | 15.8µM* | -5.5%
Cc1cccn2c(=O)cc(COc3ccc(NC(=O)C(C)C)cc3)nc12 | -5.4% | . | . | i | 17.3% | .
CCCc1nc2cccnc2n1C1CCN(C(=O)CC2NC(=O)c3ccccc32)CC1 (configuration not stated) | 4.3% | . | . | . | . | .
SMILES | Glioma ERSR ind | Mito fusion yeast | AT treatment | Abeta rescue | TDP-43 yeast inh | aSyn rescue
O=C(N/N=C/c1sc(N2CCOCC2)nc1-c1ccccc1)c1ccccc1O | -2.6% | 8.8% | -9.3% | i | 14.1µM* | -5.6%
O=C(O)CCc1ccc(-c2ccc(Cl)cc2)o1 | 4.6% | 1.3% | 3.5% | i | ? | -47.2%
COc1ccc(C(=O)NCC2Cc3cc(C)cc(-c4cc(C(C)=O)ccc4F)c3O2)c(OC)c1OC (configuration not stated) | -0.8% | . | . | . | . | .
CCCN1C(=O)c2ccccc2NC1c1ccc(OC)c(COc2ccc([N+](=O)[O-])cc2)c1 (configuration not stated) | -1.9% | . | . | . | . | 9.0%
CC(=O)N1CCc2c(sc3c2c(=O)n(CCc2ccccc2)c(=O)n3Cc2ccc(F)cc2)C1 | -0.7% | . | . | i | 15.8µM* | .
N#Cc1sc(NCc2cccc(Cl)c2)nc1Cl | -1.2% | 27.2% | -8.8% | i | 14.1µM* | 19.1%
Clc1ccccc1/C=C/c1nc(-c2cccnc2)no1 | 7.8% | 4.6% | 10.3% | i | 10µM* | -3.6%
O=c1oc2cc(O)ccc2cc1S(=O)(=O)c1ccccc1 | -5.3% | -6.1% | ? | i | -14.5% | 0.9%
CC(O)(c1ccccc1)c1nc(/C=C/c2ccccc2)cs1 (configuration not stated) | -2.8% | . | . | i | 35.5µM* | -26.7%
CC(O)(COc1ccccc1)c1ccc2c(c1)CN(Cc1cccnc1)CCO2 (configuration not stated) | -3.8% | . | . | . | . | .
O=C(c1ccc(COc2c(F)c(F)cc(F)c2F)o1)N1CCN(c2ccccc2)CC1 | -8.0% | 1.4% | 9.0% | i | 22.4µM* | 3.5%
CCn1c(-c2ccccc2F)nc2cc(NC(C)=O)cc(C(=O)N(C)Cc3cn(C)nc3C)c21 | -4.8% | . | . | . | . | .
c1ccc(CN(Cc2ccccc2)C(c2ccnc3ccccc23)c2nnnn2-c2ccc3c(c2)OCCO3)cc1 (configuration not stated) | . | . | . | i | 20.6% | 3.1%
COc1ccccc1C(=O)OCc1cc(=O)n2c(C)csc2n1 | 0.2% | . | . | i | 35.5µM* | .
CC(C)Cn1cnc2c(SCc3ccccc3F)nc(N)nc21 | 3.8% | . | . | i | ? | 9.3%
c1csc(CNc2ncnc3sccc23)c1 | -4.0% | . | . | i | 14.1µM* | -2.3%
